Compound activity as filed in PubChem BioAssay.
Pf Dd2 growth – blocks growth of Plasmodium falciparum Dd2 parasites; P. falciparum Dd2 growth, SYBR Green, 72 h; hits give low values; activity change, % at 10 µM; 2.3% of 94,000 active; in the data active = activity change below about -80%; inconclusive = no clear call, values can overlap the other calls
T cruzi growth-1 – T. cruzi proliferation inhibition | T. cruzi beta-gal in NIH3T3, GalScreen luminescence, 90 h | inhibition, % at 8.34 µM | 5.9% of 77,000 active;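 active = mean inhibition above about 93%, with at least 55% of replicates each passing it, limit read from the data, passing the limit was not always enough; inconclusive = only one of those two conditions holds; inactive = neither condition holds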
C diff growth – C. difficile growth inhibition; growth activity, negative = inhibition, % at 16 µg/mL (by protocol); 0.25% of 86,000 active; Clostridium difficile clinical isolate growth, OD600, 24 h; hits give low values; AID 1259249;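 active = mean growth activity at or below -80% and every replicate also at or below -80%; inconclusive = mean at or below -80% but some replicate above -80%; inactive = mean growth activity above -80%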;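 note: 0% = DMSO wells and -100% = levofloxacin 16 µg/mL wells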
T cruzi growth-2 – blocks T. cruzi growth in NIH3T3 host cells; AID 651739; inhibition, % at 8.35 µM; 72% of 5,600 active; T. cruzi beta-gal in NIH3T3, GalScreen luminescence, 90 h; shares compounds with T cruzi growth-1;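 active = mean replicate inhibition above about 95% and at least 55% of replicates individually reaching it, limit read from the data; inconclusive = only one of the two criteria is met; inactive = neither criterion is met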
T cruzi growth-3 – blocks T. cruzi growth in NIH3T3 host cells; 21% of 5,600 active; T. cruzi beta-gal in NIH3T3, GalScreen luminescence, 90 h; inhibition, % at 2.09 µM; shares compounds with T cruzi growth-1;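 active = mean inhibition above about 95%, with at least 55% of replicates also reaching it, limit read from the data; inconclusive = meets just one of the two conditions; inactive = meets neither condition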;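 note: plate controls were neutral control median for no effect and positive control median for full effect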
3T3 cytotox – NIH/3T3 (mouse) viability loss; AID 651742; NIH/3T3 viability, CellTiter-Glo ATP luminescence, 90 h; cytotoxicity (signal decrease), % at 8.35 µM; 14% of 5,600 active; shares compounds with T cruzi growth-1;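 active = mean signal decrease across replicates above about 35% based on untreated-well scatter, with enough replicates individually passing, limit read from the data; inconclusive = no rule stated though some were filed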;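 note: 0% = median of neutral control wells and 100% = median of positive control wells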
NIH3T3 tox 2 – cytotoxicity in mouse NIH/3T3 fibroblasts. shares compounds with T cruzi growth-1. NIH/3T3 viability, CellTiter-Glo ATP luminescence, 90 h. inhibition, % at 24.9 µM. 56% of 5,600 active;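 active = mean loss of cell viability signal at or above a set limit, and enough replicates individually reaching it; inconclusive = meets only the mean limit or only the replicate share; inactive = meets neither condition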;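 note: 0% = median of neutral control wells and 100% = median of positive control wells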
* = called active by the depositor; ? = inconclusive; nt = no result shown. An excerpt weighted towards active compounds, which were near 6.8% of everything screened.

SMILES	Pf Dd2 growth	T cruzi growth-1	C diff growth	T cruzi growth-2	T cruzi growth-3	3T3 cytotox	NIH3T3 tox 2
Cc1cccc(S(=O)(=O)N[C@H]2CC[C@@H](CCNS(=O)(=O)c3ccccc3F)O[C@@H]2CO)c1	-17	-46	nt	nt	nt	nt	nt
C[C@H]1CCCCO[C@H](CN(C)C(=O)Nc2ccccc2)[C@@H](C)CN([C@@H](C)CO)C(=O)c2cc(NS(=O)(=O)c3ccccc3)ccc2O1	-31	nt	nt	nt	nt	nt	nt
C[C@H](CO)N1C[C@H](C)[C@H](CN(C)Cc2ccc(C(F)(F)F)cc2)OCCCC[C@H](C)Oc2ccc(NS(C)(=O)=O)cc2C1=O	-10	-59	11	nt	nt	nt	nt
COc1ccccc1-c1ccc2c(c1)O[C@@H](CN(C)C)[C@H](C)CN([C@@H](C)CO)S2(=O)=O	-46	5	-5	nt	nt	nt	nt
C[C@H](CO)N1C[C@H](C)[C@@H](CN(C)Cc2ccc(C(F)(F)F)cc2)Oc2ccc(NC(=O)Cc3cn(C)c4ccccc34)cc2CC1=O	-21	87	10	nt	nt	nt	nt
CN(C)C(=O)C[C@@H]1C[C@H]2c3cc(NS(=O)(=O)c4ccc(F)cc4)ccc3O[C@H]2[C@H](CO)O1	0	104*	0	-2	-2	4	19
O=C(CN1CCOCC1)N1CCCCN2[C@H](CO)[C@@H](c3ccc(C#Cc4ccccc4F)cc3)[C@H]2C1	-8	110*	2	97*	-12	54*	95*
C[C@@H]1CN([C@@H](C)CO)S(=O)(=O)c2ccc(-c3cccc(F)c3)cc2O[C@H]1CN(C)S(=O)(=O)c1ccccc1	-63	122*	-1	99*	106*	58*	49*
C[C@H](CO)N1C[C@H](C)[C@@H](CN(C)Cc2ccc(C(=O)Nc3ccccc3N)cc2)Oc2c(NC(=O)Nc3ccc4c(c3)OCO4)cccc2C1=O	-88*	107*	nt	103*	88	-1	54*
CC(C)CC#Cc1ccc2c(c1)O[C@H](CN(C)Cc1cccnc1)[C@H](C)CN([C@H](C)CO)S2(=O)=O	nt	106*	-2	104*	82	32	103*
COc1ccc2c3c([nH]c2c1)[C@H](CO)N(Cc1ccccc1)CC31CN(C(C)=O)C1	-73	nt	-2	nt	nt	nt	nt
C[C@H]1CN([C@@H](C)CO)C(=O)c2cccc(NC(=O)Nc3ccc4c(c3)OCO4)c2O[C@H]1CN(C)Cc1ccc(C(F)(F)F)cc1	5	30	0	nt	nt	nt	nt
Cc1noc(C)c1S(=O)(=O)N(C)C[C@@H]1OCCCC[C@@H](C)Oc2ccc(NS(=O)(=O)c3ccc(Cl)cc3)cc2C(=O)N([C@H](C)CO)C[C@@H]1C	-3	38	0	nt	nt	nt	nt
COCC#Cc1ccc2c(c1)O[C@H](CN(C)Cc1ccncc1)[C@@H](C)CN([C@H](C)CO)S2(=O)=O	27	44	0	nt	nt	nt	nt
CCCC#Cc1ccc([C@@H]2[C@@H](CO)N3CCCCN(Cc4cncnc4)C[C@H]23)cc1	-13	78	0	nt	nt	nt	nt
CCNC(=O)[C@H]1[C@H](CO)[C@H]2Cn3c(ccc(C4=CCCCC4)c3=O)[C@@H]1N2CC	43	nt	-10	nt	nt	nt	nt
COc1ccccc1-c1cnc2c(c1)C(=O)N([C@@H](C)CO)C[C@@H](C)[C@@H](CN(C)C(=O)c1ccccc1)O2	-32	77	59	nt	nt	nt	nt
C[C@H]1CCCCO[C@@H](CN(C)C(=O)Nc2ccc(C(F)(F)F)cc2)[C@@H](C)CN([C@@H](C)CO)C(=O)c2cc(NS(=O)(=O)c3ccc(Cl)cc3)ccc2O1	-36	2	1	nt	nt	nt	nt
C[C@H](O)C#Cc1cnc2c(c1)C(=O)N([C@@H](C)CO)C[C@@H](C)[C@@H](CN(C)Cc1ccccn1)O2	31	-29	2	nt	nt	nt	nt
COc1ccc(S(=O)(=O)Nc2ccc3c(c2)C(=O)N([C@H](C)CO)C[C@H](C)[C@H](CN(C)S(=O)(=O)c2ccc(OC)cc2)OCCCC[C@H](C)O3)cc1	-58	100*	-3	109*	64	2	9
CCCC#Cc1ccc2c(c1)O[C@H](CN(C)C(=O)c1ccccc1F)[C@@H](C)CN([C@@H](C)CO)S2(=O)=O	-79	74	13	nt	nt	nt	nt
O=C(C[C@H]1CC[C@@H]2[C@H](COC[C@@H](O)CN2Cc2ccccc2F)O1)NCc1ccccc1F	5	-15	1	nt	nt	nt	nt
O=C(c1cnccn1)N1CC[C@H]2[C@H](CO)Nc3ccc(-c4ccccc4F)cc3[C@H]21	-3	99*	-1	96*	24	17	21
COc1ccc2c3c(n(C)c2c1)[C@@H](CO)N(C(=O)Nc1ccc(F)cc1)CC31CN(S(=O)(=O)c2cccc(C)c2)C1	-27	nt	-16	nt	nt	nt	nt
CCCN1C[C@@H](C)[C@@H](OC)CN(C)C(=O)c2cc(NS(=O)(=O)CC)ccc2OC[C@@H]1C	-4	-15	-8	nt	nt	nt	nt
SMILES	Pf Dd2 growth	T cruzi growth-1	C diff growth	T cruzi growth-2	T cruzi growth-3	3T3 cytotox	NIH3T3 tox 2
Cc1ccc(S(=O)(=O)N(C)C[C@@H]2OCCCC[C@@H](C)Oc3ccc(NS(=O)(=O)c4cccs4)cc3C(=O)N([C@H](C)CO)C[C@H]2C)cc1	-58	59	nt	nt	nt	nt	nt
CCCC#Cc1cnc2c(c1)C(=O)N([C@H](C)CO)C[C@@H](C)[C@@H](CN(C)S(=O)(=O)c1cccc(OC)c1)O2	-16	104*	2	99*	62	37*	65*
COc1ccccc1NC(=O)N1CCCCN2[C@@H](CO)[C@H](c3ccc(-c4ccccc4)cc3)[C@@H]2C1	2	102*	51	100*	74	45*	103*
O=C(C1CC1)N1CC2(C1)[C@H](c1ccccc1)[C@H](CO)N2C(=O)c1cccnc1	0	nt	-8	nt	nt	nt	nt
C[C@H](CO)N1C[C@H](C)[C@@H](CN(C)Cc2ccc(Cl)c(Cl)c2)Oc2c(NC(=O)c3nc4ccccc4s3)cccc2C1=O	-39	102*	10	99*	87	-8	3
CNC[C@@H]1Oc2ccc(NC(=O)c3ccncc3)cc2C(=O)N([C@H](C)CO)C[C@@H]1C	13	23	1	nt	nt	nt	nt
COc1ccccc1C#Cc1ccc2c(c1)[C@H]1[C@H](CCN1C(=O)c1cccc(F)c1)[C@H](CO)N2	-74	?	-1	101*	87	33	104*
COc1ccc(S(=O)(=O)Nc2ccc3c(c2)C(=O)N([C@H](C)CO)C[C@@H](C)[C@H](CN(C)C(=O)Nc2ccc(C(F)(F)F)cc2)OCCCC[C@@H](C)O3)cc1	-51	59	10	nt	nt	nt	nt
CCCN(C)C[C@H]1OCCCC[C@@H](C)Oc2ccc(NS(=O)(=O)c3ccc(C)cc3)cc2C(=O)N([C@H](C)CO)C[C@@H]1C	-52	91	14	nt	nt	nt	nt
C[C@H](CO)N1C[C@H](C)[C@H](CN(C)C(=O)Nc2ccc(F)cc2)Oc2c(NC(=O)C3CCCCC3)cccc2C1=O	22	27	0	nt	nt	nt	nt
CNC[C@H]1Oc2cc(C#Cc3ccccn3)ccc2S(=O)(=O)N([C@H](C)CO)C[C@H]1C	-22	99*	8	109*	69	-8	29
